# The panel holds about 83,000 compounds, 20% with a hit somewhere; the sample as a whole holds those more often.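 Plates (96-well) were seeded with cells, treated with compound at one concentration, and incubated for 48 hours before percent growth was determined.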 Values without a mark were called inactive. Calls of active or inactive are those of the source. The calls were made as follows: active = growth percent below 10; inactive = the rest.
# Key:
# Experiment in all cases: NCI-60 one-dose screen, 48 h (100 = growth as untreated, 0 = no growth, -100 = all killed)
# Conditions in all cases: 10 µM unless noted
# SK-MEL-2 melanoma = test system: SK-MEL-2 melanoma
# EKVX NSCLC = test system: EKVX NSCLC
# SN12C renal = test system: SN12C renal
# UO-31 renal = test system: UO-31 renal
# TK-10 renal = test system: TK-10 renal
# ACHN renal = test system: ACHN renal
# CAKI-1 renal = test system: CAKI-1 renal
# CCRF-CEM leukemia = test system: CCRF-CEM leukemia
# MOLT-4 leukemia = test system: MOLT-4 leukemia
Compound,growth (SK-MEL-2 melanoma),growth (EKVX NSCLC),growth (SN12C renal),growth (UO-31 renal),growth (TK-10 renal),growth (ACHN renal),growth (CAKI-1 renal),growth (CCRF-CEM leukemia),growth (MOLT-4 leukemia)
CN(C)CCn1c2ccc(Br)cc2c2nc3ccccc3nc21,41.8%,41.6%,26.5%,11%,62.4%,9.3% (active),13.8%,28.4%,13.7%
O=c1ccc(-c2nc(N3CCOCC3)c3ccccc3n2)c[nH]1,108%,59.2%,94.6%,83.1%,87.3%,93.1%,95.9%,108%,110%
Cc1c(C(=O)NCCC(=O)NO)sc2ncnc(Nc3ccc(F)c(Cl)c3)c12,101%,99.4%,103%,84.8%,107%,102%,96.6%,105%,115%
O=C1OC(Cc2ccccc2)C1c1ccccc1 (stereo unspecified),102%,97.5%,97.7%,89%,89.4%,104%,97%,109%,101%
COc1cccc(-c2ccc3c(c2)NC(=O)/C3=C\c2ccc[nH]2)c1,52.7%,26.1%,69.2%,52.7%,27.1%,40.2%,28.3%,19%,34.4%
COc1ccc(NC(N)=NCCCOc2ccc(F)cc2)cc1,93.7%,69%,80.5%,86.7%,87.3%,89.3%,94%,82.9%,61%
C=C(C)[C@@H]1CC[C@]2(C(=O)N3CCN(C)CC3)CC[C@]3(C)[C@H](CC[C@@H]4[C@@]5(C)C/C(=C/c6cccnc6)C(=O)C(C)(C)[C@@H]5CC[C@]43C)[C@@H]12,82.8%,83.8%,57.6%,57.2%,101%,71.7%,79.8%,28.9%,14.9%
O=C1Nc2cc(-c3cccc(O)c3)ccc2/C1=C/c1ccc[nH]1,3.73% (active),22.6%,15.5%,-1.56% (active),16.4%,11%,5.88% (active),13.4%,15.4%
Cn1ccnc1C(=O)/C=C/c1ccc(CC(=O)Nc2ccc(F)cc2)cc1,102%,57.9%,23.9%,37.2%,71.9%,69.3%,38.1%,6.85% (active),20.6%
COC(=O)CNC(=O)[C@]12CCC(C)(C)C[C@H]1C1=CC[C@@H]3[C@@]4(C)Cc5c([nH]c6ccccc56)C(C)(C)[C@@H]4CC[C@@]3(C)[C@]1(C)CC2,77.3%,88.6%,89.8%,65.3%,90.3%,49.1%,71.2%,87.3%,63.6%
COc1c(Cl)c2c(c(OC)c1OC)-c1ccc(SC)c(=O)cc1[C@@H](NC(=O)OCC(F)(F)F)CC2,46.3%,40%,24.2%,28.6%,44.5%,25.8%,15.6%,4.8% (active),3.85% (active)
CN1CCN(c2ccc(NC3=C(Cl)C(=O)c4ncccc4C3=O)cc2C(F)(F)F)CC1,89%,110%,93.9%,-80.4% (active),-65.9% (active),-56.2% (active),-95.6% (active),-1.56% (active),1.95% (active)
COc1cc(/C=N/NC(=O)c2cnn3c2NC(c2ccccc2)C3)ccc1OCc1ccccc1 (stereo unspecified),6.28% (active),32.1%,29.2%,32.6%,-0.854% (active),10.7%,0.476% (active),17.1%,14.7%
CCN(CC)c1ccc(/C=N/NC(=O)CSc2nc3ccccc3c(=O)n2Cc2ccc(S(N)(=O)=O)cc2)c(O)c1,10.5%,35.1%,32.5%,45.9%,15.1%,33.6%,31%,10.8%,11.1%
Cc1cc(C)c(S(=O)(=O)Oc2ccccc2[N+](=O)[O-])c(C)c1,7.67% (active),48.2%,35.6%,22.8%,33.9%,37.4%,24%,20.6%,34.6%
CCC(=O)Oc1ccc(/C(=C(\C)c2ccccc2)c2ccc(OCCN3CCCCC3)cc2)cc1,92.1%,87.1%,79.7%,64.3%,84.2%,102%,87.8%,84.9%,60.8%
O=c1[nH]nc(-c2ccccc2)c2sc3ncc(-c4ccc(Br)cc4)n3c12,18.4%,67.3%,46.1%,73.3%,109%,75.7%,56.1%,22.4%,41.7%
CC(=O)Nc1ccc(-n2cnc3cc(-c4ccc(OCCN5CCCCC5)cc4)ccc32)cc1,119%,97.9%,67.1%,56.3%,146%,76.8%,84.2%,54.8%,73.1%
COc1ccccc1NC(=O)C1CC(c2ccc(F)cc2)=NO1 (stereo unspecified),103%,89.8%,96.3%,82.9%,105%,107%,95.3%,104%,103%
O=C(Nc1cccc(C(=O)N2CCc3ccc(Cl)cc32)c1)c1ccco1,25.8%,54.1%,49.6%,45.1%,77.6%,48.2%,29.6%,29.4%,30.1%
CCCOC(=O)N[C@H]1CCc2cc(OC)c(OC)c(OC)c2-c2ccc(SC)c(=O)cc21,50.8%,51.5%,29.5%,38.3%,48.2%,27.8%,19.8%,4.23% (active),7.04% (active)
COc1cc(/C=N/O)nc(-c2ccccn2)c1,25.6%,23.4%,15.5%,3.15% (active),35.3%,9.42% (active),18.4%,9.2% (active),12%
O=C(/C=C(/C=C/c1coc2ccccc12)OB(F)F)/C=C/c1coc2ccccc12,91.6%,108%,97.4%,87.7%,117%,101%,105%,72.6%,85.5%
CCCC/C=N/NC(=S)NCc1ccccc1,106%,101%,96.1%,93.3%,103%,99.4%,100%,99.1%,95%
O=C(NCCc1ccccc1)Nc1ccc2cc3ccc(NC(=O)NCCc4ccccc4)cc3nc2c1,0.339% (active),71.9%,-40.1% (active),89.9%,99.2%,100%,86.6%,0.959% (active),-46.4% (active)
Cc1ccc(CNc2c3ccccc3nc3cc(NC(=O)CCN4CCCC4)ccc23)cc1,40.2%,39.3%,2.87% (active),3.83% (active),-20% (active),12.3%,7.04% (active),-31.5% (active),-33.5% (active)
CC(=O)CCC(=O)OCc1cc(=O)c(O)co1,113%,109%,104%,97.1%,98.5%,101%,102%,98%,102%
C/C(=N\NC(=O)CSc1nc2ccccc2c(=O)n1Cc1ccc(S(N)(=O)=O)cc1)c1ccc(F)cc1,111%,90.9%,101%,84.5%,102%,105%,95%,106%,107%
Cc1nn(-c2ccccc2)c(Oc2c(Cl)cccc2Cl)c1/C=N/N=c1\sc2ccccc2n1C,80%,77.9%,59.1%,57.5%,85.7%,43.7%,36.4%,40.7%,18.6%

# — PubChem BioAssay (NCI)
